Data reported in PubChem BioAssay (EPA / NIEHS).
“And” between values parts separate entries of the source, which are not always exact repeats. Equal values may be shown once. The source made the active and inactive calls. How the source made its calls: active means hit-call score of the fitted dose curve at least 0.9, where 1 is the maximum; inactive means score below 0.9.

assay: CCTE_Simmons_MITO_max_resp_rate: CCTE's HepG2 Seahorse XF Respirometric Screening Assay at Maximal Respiratory State [uncoupled], Simmons Lab (AID 2284002); settings: actives raise or lower the signal
Description: CCTE_Simmons_MITO is cell-based, respirometric assay using HepG2 cells and a Seahorse XF Analyzer to measure oxygen consumption rates over four temporal phases spanning a total of 72 minutes: pre-injection (pre-treatment), basal (following test compound injection), maximal (following FCCP uncoupler injection), and inhibited (following rotenone/antimycin A injection)CCTE_Simmons_MITO_max_resp_rate is one of 4 assay components calculated from the CCTE_Simmons_MITO assay. It is designed to make measurements of maximal respiration using a form of respirometric reporter, as detected with […] signals by Seahorse XF96 technology. Data from the assay component CCTE_Simmons_MITO_max_resp_rate was analyzed at the endpoint, CCTE_Simmons_MITO_max_resp_rate_OCR, with bidirectional fitting relative to DMSO as the negative control and baseline of activity. Using a type of respirometric reporter, measures of maximal respiration for gain or loss-of-signal activity can be used to understand cellular oxygen consumption as it relates to cellular respiration. To generalize the intended target to other relatable targets, this assay endpoint is annotated to the mitochondria intended target family, where the subfamily is respiration.
Test chemicals were administered as a titrated series of 7 concentrations from 125 nM up to 100 uM [final] prior to kinetic endpoint detection at 6 minute intervals [3 min mix followed by 3 minutes measure] for 72 minutes. Three biological replicates of technical singles were run for every chemical concentration tested. Dimethylsulfoxide [DMSO] was used as the vehicle control. The electron transport chain inhibitor fenpyroximate was used as the positive control for decreased basal respiration and was administered as a titrated series of 6 concentrations from 250 nM up to 2.75 uM [final] with technical triplicates for the top concentration only. The uncoupler 2,4-dintirophenol was used as the positive control for increased basal respiration and was administered as a titrated series of 6 concentrations from 938 nM up to 40 uM [final] with technical triplicates for the top concentration only. A Seahorse XF Analzyer is required to measure the response.

| SMILES | AC50 | outcome |
| --- | --- | --- |
| CCOC(=O)NCCOc1ccc(Oc2ccccc2)cc1 | 19.8 µM (active) | – |
| C[C@]12C[C@H](O)[C@H]3[C@@H](CCC4=CC(=O)CC[C@@]43C)[C@@H]1CC[C@@H]2C(=O)CO | – | inactive |
| CCCCC(CC)COC(=O)c1ccccc1C(=O)O (configuration not stated) | – | inactive |
| N#CSCSc1nc2ccccc2s1 | 22.7 µM (active) | – |
| CCCCOC(=O)[C@@H](C)Oc1ccc(Oc2ccc(C(F)(F)F)cn2)cc1 | – | inactive |
| Oc1ccc(C(c2ccc(O)cc2)C(Cl)(Cl)Cl)cc1 | 21.7 µM (active) | – |
| O=C(O)C1(C(=O)Nc2ccc(Cl)cc2Cl)CC1 | 37.8 µM (active) | – |
| CCCCOC(=O)C(C)Oc1ccc(Oc2ccc(C(F)(F)F)cn2)cc1 (configuration not stated) | – | inactive |
| CC(C)CCCCCCc1ccc(O)cc1 | 43.8 µM (active) | – |
| CC(C)(c1ccc(O)cc1)c1ccc(O)cc1 | 37.1 µM (active) and 34.8 µM (active) | – |
| CC(=O)[C@H]1CC[C@H]2[C@@H]3CCC4=CC(=O)CC[C@]4(C)[C@H]3CC[C@]12C | 13.4 µM (active) | – |
| Cc1nn(C)c(Oc2ccccc2)c1C=NOCc1ccc(C(=O)OC(C)(C)C)cc1 | 884 nM (active) and 948 nM (active) | – |
| CCCCC(CC)CN1C(=O)C2C3C=CC(C3)C2C1=O (configuration not stated) | 32.1 µM (active) | – |
| O=C(Nc1ccc([N+](=O)[O-])cc1Cl)c1cc(Cl)ccc1O | 0.928 µM (active) | – |
| N[C@@H](Cc1cc(I)c(Oc2ccc(O)c(I)c2)c(I)c1)C(=O)O | – | inactive |
| O=C(c1ccc(O)cc1O)c1ccc(O)cc1O | – | inactive |
| C=CCOC(Cn1ccnc1)c1ccc(Cl)cc1Cl (configuration not stated) | 38.2 µM (active) | – |
